Structures are written as SMILES. Where “and” joins values, the source holds several entries; their conditions need not be identical. Equal values may be shown once. Records with an inconclusive call do not appear. Where a call stands in place of a potency, no number is given. Calls of active or inactive are those of the source. Calls follow the shape of the dose curve; as a rule, active = well fitted cell-killing curve with a large enough effect; inconclusive = small, poorly fitted or top-dose-only effect; inactive = no such curve, though single readings can be large or run the other way.
Potency is read from the fitted curve at half-maximal effect.

This assay can be described thus: qHTS of pediatric cancer cell lines to identify multiple opportunities for drug repurposing: Confirmatory screen for BT-37 cells (AID 1347117). Also: nearly all actives have a fitted effect of over 55% in size. The note with it: BT-37 pediatric cancer cells, viability; series mostly up to 45.9 µM. From the text:
Drug repurposing or repositioning has been offered as a strategy for drug development in oncology programs. This approach has special potential for childhood cancers and other rare or orphan diseases, where the expected return on new drug development has been a disincentive to pharmaceuticals.
In this project we exploit the poly-pharmacology of drugs to discover new indications via phenotypic screening of a panel of 19 well-characterized cell lines derived from solid tumors seen in children and adolescents. The goal is to identify approved drugs with previously unrecognized anticancer properties that has the potential to reveal new mechanisms and biological processes involved in carcinogenesis or drug resistance. We employed a titration-based paradigm (quantitative high-throughput screening or qHTS), where all compounds were tested at multiple concentrations for their effect on cell viability. Concentration-response curves (CRCs) were derived directly from the primary screen, and both potency and efficacy values were used to identify compounds with robust bioactivity profiles. We screened the NIH Chemical Genomics Center (NCGC) Pharmaceutical Collection (NPC) and Mechanism Interrogation Plate (MIPE) small molecule collections of approved and investigational compounds against these cell lines; and measured metabolically active cells after 48 hours of compound treatment as a proxy for cell viability.
Assay Submitter: Nathalia J. Martinez, National Center for Advancing Translational Sciences, National Institutes of Health, Rockville, MD, USA; email: natalia.martinez@nih.gov
[1] Shen, M et al. Quantitative high-throughput phenotypic screening of pediatric cancer cell lines identifies multiple opportunities for drug repurposing. Oncotarget 2017 Dec 19;9(4):4758-4772. PMID 29435139.
The cells were obtained from University of North Carolina (UNC), Pediatric Preclinical Testing Program (PPT), and Coriell Institute (CI).
qHTS cell viability assay:
Cells were assayed in growth media at a density of 500-1,000 cells/well. Five microliters of cells were dispensed into 1,536-well, white, solid-bottom, TC-treated plates (Greiner Bio One) using a multidrop dispenser and incubated at 37 degrees C, 5% CO2, under a humidified atmosphere for 5 hours. Twenty-three nanoliters of compounds and controls (neutral control DMSO or positive control bortezomib at final concentration of 2.3 µM) were subsequently transferred by Kalypsys pintool. For primary screens, the MIPE collection was tested at 11-point dilutions (final concentrations range from 0.78 nM to 46 µM) and the NPC collection at 8-point dilutions (final concentrations range from 0.59 nM to 46 µM). Compounds tested in follow-up screens were assayed at 11-point dilutions. Cells were incubated for 48 hours, followed by addition of 3 µL of CellTiter-Glo (Promega). After a 15 min incubation at room temperature, samples were analyzed for luminescence intensity using a ViewLux High-throughput CCD imager equipped with clear filters.
In the case of `CN(C)C(=S)SSC(=S)N(C)C`, the Potency was 1.04 µM (active).
As for `ClC1=C(Cl)C2(Cl)C(CBr)CC1(Cl)C2(Cl)Cl` (configuration not stated), the Potency entry was “inactive”.
With `CCCCCCCCC(=O)NCc1ccc(O)c(OC)c1`, the Potency result is “inactive”.
Turning to `CCc1ccc(C2CCNCC2)cc1`, the Potency result is “inactive”.
For `C[C@@H]1C[C@@H]([C@H](O)CC2CC(=O)NC(=O)C2)C(=O)[C@@H](C)C1`, the Potency is 1.04 µM (active) and 1.17 µM (active).
`C[C@@H]1O[C@@H](O[C@@H]2C=C3CC[C@@H]4[C@H](CC[C@]5(C)[C@@H](c6ccc(=O)oc6)CC[C@]45O)[C@@]3(C)CC2)[C@H](O)[C@H](O)[C@H]1O`: the Potency is 0.0147 µM (active).
For `Cc1ccc([N+](=O)[O-])[c]2c1[O][Hg]2`, the Potency is 1.47 µM (active).
In the case of `CCCCCCCCCCCC[N+](C)(C)CCOc1ccccc1`, the Potency was 20.8 µM (active).
`CC1Sc2c(C(=O)O)c(=O)c3cc(F)c(N4CCNCC4)cc3n21` (configuration not stated): the Potency result was “inactive”.
Regarding `COc1ccc2c(C(=O)c3ccc(Cl)cc3)c(C)n(CC(=O)O)c2c1`, the Potency result was “inactive”.
As for `COC(=O)C1=CCCN(C)C1`, the Potency result was “inactive”.
With `CC[n+]1c(-c2ccccc2)c2cc(N)ccc2c2ccc(N)cc21`, the Potency was 1.04 µM (active).

These data come from PubChem BioAssay (NCATS).
